About 83,000 compounds went through this panel and 20% of them were active in at least one assay; those are over-represented in the sample as a whole.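 96-well plates, one dose, 48 hours. Percent growth reported; active if below 10.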 A number with no mark means an inactive call. Activity calls are given as the source filed them.

In PubChem BioAssay (NCI) one finds growth data, which are given here for 39 compounds.

For this assay, the system named is CCRF-CEM leukemia. The experiment in a line: NCI-60 one-dose screen, 48 h (100 = growth as untreated, 0 = no growth, -100 = all killed). The following applies: 10 µM unless noted.
As to `COc1ccccc1-c1nc2ccc3[nH]ncc3c2c2c1CCCC2`, the growth was 66.6%.
The same measure for `O=c1ccc2nc(-c3ccccc3)nn(-c3ccccn3)c-2c1`: 1.08% (active); for `Nc1ncc(-c2ccc3ncnc(N4CCc5cc(F)c(Cl)cc54)c3c2)cc1C=O`: 18.4%.
With `C#Cc1ccc(NC(=O)Cc2ccc(/C=C/C(=O)c3nccn3C)cc2)cc1`, the growth was 21.4%.
As for `CCCCN(CCC#N)C(N)=O`, the figure is 96.7%.
On to `COc1ccc(-c2cn(Cc3ccc4c(Br)cc(Br)c(O)c4n3)nn2)cc1`, for which the growth is 73.9%.
As for `CCc1ccc(Cc2cnc(NC(=O)c3cc(C)oc3C)s2)cc1`, the figure is 28.5%; as for `COc1cc(/C=C/c2cc(/C=C/c3ccc(O)c(OC)c3)n(C(=O)Nc3ccc(C)cc3C)n2)ccc1O`, 1.54% (active).
Take `Clc1nc(N2CCC[N+]3(CC2)CC[N+]2(CCCNCC2)CC3)nc(N2CCC[N+]3(CC2)CC[N+]2(CCCNCC2)CC3)n1` (centres undefined): the growth is 96.7%.
As for `O=S(=O)(Nc1ccc(Br)cc1)c1ccc(-c2cnc(C3CC3)o2)cc1`, the figure is 7.7% (active); as for `O=C1N/C(=N/N=C(c2ccccc2)c2ccccc2)S/C1=C\c1ccc(Br)cc1`, 84.4%; as for `COc1cc(OCc2cccc(-c3ccc4c(c3)OCCO4)c2C)cc(OC)c1C=O`, 59.1%.
As for `COC(=O)c1c(C)nc(C)c2c1C(=O)C(Br)=C(NCCCCO)C2=O`, the figure is 71.8%; as for `COc1ccc(CNc2c3ccccc3nc3ccccc23)cc1OC`, 30.5%.
Take `COc1cc(/C=C/C(=O)c2ccc(-n3cc(CN4CCN(c5cc6c(cc5F)c(=O)c(C(=O)O)cn6C5CC5)CC4)nn3)cc2)cc(OC)c1OC`: the growth is 34.6%.
As for `CCCCCC(C)(O)C(C(=O)O)c1ccccc1` (centres undefined), the figure is 105%.
As for `C[C@@H]1N=C(c2ccc(Cl)cc2Cl)Nc2nc3ccccn3c2C1=O`, the figure is 56.6%; as for `O=C(Nc1ccccc1)Nc1ccccc1CNc1nc(Nc2ccc(OCCN3CCCC3)cc2)ncc1Cl`, 20.4%.
In the case of `COc1ccc(S(=O)(=O)N(C)c2oc(-c3ccc(Cl)cc3)nc2C#N)cc1`, the growth is 72.2%.
As for `COc1cccc(C(=O)Nc2cccc(NC(=O)c3ccccn3)c2)c1`, the figure is 103%; as for `CS(=O)(=O)c1ccc(/C(=N/NC(N)=S)c2ccc(F)cc2)cc1`, 92.9%; as for `CSc1nc(N)c2c(n1)NC(c1ccccc1)C1CCc3ccccc3C1=N2` (centres undefined), 20%.
As for `COc1cccc(CNc2nnc(C)c(C)n2)c1O`, the figure is 101%.
For `COc1ccc(NC(=O)CSc2oc(-c3ccccc3)nc2S(=O)(=O)c2ccc(Cl)cc2)c(OC)c1`, the growth is 89.1%.
As for `O=C(c1ccc(F)cc1)C1CCN(CCn2c(=O)[nH]c3ccccc3c2=O)CC1`, the figure is 101%.
The same measure for `CC(=O)OCC(=O)O[C@@H]1C[C@]2(C(C)C)O[C@@]1(C)[C@@H]1CC[C@@H](C)[C@H]1[C@@H]2OC(=O)/C=C/c1ccccc1`: 70.7%; for `O=C(Nc1ncc(Cc2ccccc2)s1)c1cc(-c2ccccc2)nc2ccccc12`: 95.4%.
The same measure for `O=c1cc(-c2nccc3c2[nH]c2ccccc23)c2cc(Cl)ccc2o1`: 31.2%; for `O=C(CN1C(=O)NC2NC(=O)NC21)N/N=C/c1cccc([N+](=O)[O-])c1` (centres undefined): 106%.
Take `CCCCCCCCCCCCCC[n+]1ccc2c(C)c3c(c(C)c2c1)c1cc(O)ccc1n3CC`: the growth was -16% (active).
For the compound `C=C(C)[C@@H]1CCC[C@]2(C(=O)OC)CC[C@]3(C)[C@@H](CC[C@@H]4[C@@]5(C)CCCNC(C)(C)[C@@H]5CC[C@]43C)[C@@H]12`, the growth was 84%.
As for `COc1cc2c(cc1-c1c(C)noc1C)ncc1nc(C3CCOCC3)n(C3CCC(OC(F)F)CC3)c12` (centres undefined), the figure is 58.9%; as for `O=C1CCC(C(=O)N/N=C/c2ccc([N+](=O)[O-])cc2)N1` (centres undefined), 97%.
The same measure for `COc1cc(C(=O)/C=C/c2c(-c3cccs3)nc3sc(C)cn23)cc(OC)c1OC`: 19.5%; for `O=C(NS(=O)(=O)c1ccccc1)n1cc(-c2ccncc2)c(-c2cc(O)cc(Cl)c2)n1`: 87.4%.
With `COC(CCP(=O)(c1ccccc1)c1ccccc1)(C(=O)c1ccccc1)c1ccccc1` (centres undefined), the growth is 35.4%.
The same measure for `Cn1nc(-c2ccc(Cl)cc2)nc2c(=O)n(C)c(=O)nc1-2`: -27.6% (active); for `CC1(C)CCC[C@]23C(=O)O[C@](O)(C(=O)C4=C[C@@](C)(/C=C/CCCc5ccc6ccc7cccc8ccc5c6c78)CC[C@@]42O)[C@@H]13`: 0.0961% (active).
As for `COc1ccc(C2=C/C(=C\c3ccccc3O)C(=O)N2Cc2ccccc2)cc1`, the figure is 73.4%.
